Test results: the supplement of paper PMC7366291
Counter-ions that a name gives are not always drawn. ± gives the standard deviation or the standard deviation of the averaged measurements.

Assays:
Conditions in all cases: 25 µM; exposure: 24-48 hpf
[1] = tested on: Danio rerio Tg(wt1b:EGFP) embryo, pronephros; assay: glomerular separation, fold change vs DMSO control; higher = glomeruli further apart (abnormal)
Outline: (§1)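 Using a Fiji macro, distances and angles were calculated from 16 reference points set by hand on maximum projections of pronephroi imaged dorsally (470 nm, 10 z-slices) in agarose-filled 96-well plates. The dechorionated Tg(wt1b:EGFP) zebrafish embryos had received 25 μM compound in 0.5% DMSO in HEPES-buffered E3 with 0.003% PTU from 24 to 48 hpf at 28.5°C. Values more than 2 SD from a feature's mean were excluded. Each feature appears as a fold change over the mean of DMSO-treated embryos from the same day.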

[2] = tested on: Danio rerio Tg(wt1b:EGFP) embryo, pronephros; assay: glomerular width (mean of left and right), fold change vs DMSO control; higher = wider glomerulus
Outline: as §1

[3] = tested on: Danio rerio Tg(wt1b:EGFP) embryo, pronephros; assay: fraction of imaged embryos annotated as normal kidney; higher = less nephrotoxic; extreme values may be limits of the assay
Outline: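 Dechorionated Tg(wt1b:EGFP) zebrafish embryos were exposed in 12-well plates to 25 μM compound in 0.5% DMSO, 5 mM HEPES-buffered E3 with 0.003% PTU, from 24 to 48 hpf at 28.5°C. Tricaine-anaesthetised larvae were oriented dorsally in agarose-filled 96-well plates, and pronephroi were imaged by widefield fluorescence (470 nm, 10 z-slices). Each embryo was manually annotated from maximum projections. The read-out is the fraction of embryos per treatment assigned to the normal-kidney category.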

[4] = tested on: Danio rerio Tg(wt1b:EGFP) embryo, pronephros; assay: pronephric angle neck segment to proximal convoluted tubule (mean of left and right), fold change vs DMSO control; higher = larger pronephric angle
Outline: as §1

Compound | glomerular separation [1] | glomerular width [2] | fraction of imaged embryos annotated as normal kidney [3] | pronephric angle neck segment [4]
CC[C@@H](CO)NCCN[C@@H](CC)CO [Ethambutol dihydrochloride] | 1.28 ± 0.4 | 0.965 ± 0.028 | 0.75 | 1.02 ± 0.076
CC[N+](C)(C)c1cccc(O)c1 [Edrophonium chloride] | 1.26 ± 0.22 | 1.03 ± 0.026 | 0.833 | 0.876 ± 0.05
Clc1ccc2nsnc2c1NC1=NCCN1 [Tizanidine hydrochloride] | 1.02 ± 0.43 | 1.01 ± 0.016 | 0.833 | 0.984 ± 0.036
NC(=O)c1ccc[n+]([C@@H]2O[C@H](COP(=O)([O-])OP(=O)(O)OC[C@H]3O[C@@H](n4cnc5c(N)ncnc54)[C@H](O)[C@@H]3O)[C@@H](O)[C@H]2O)c1 [Nadide] | 0.955 ± 0.26 | 1.0386 ± 0.00057 | 0.75 | 0.9494 ± 0.0036
Nc1ccn([C@@H]2CS[C@H](CO)O2)c(=O)n1 [Lamivudine] | 0.982 ± 0.27 | 0.984 ± 0.042 | 0.667 | 0.987 ± 0.031
Clc1ccc(CSC(Cn2ccnc2)c2ccc(Cl)cc2Cl)cc1 (configuration not stated) [Sulconazole nitrate] | 2.88 ± 1.5 | 0.798 ± 0.035 | 0.25 | 1.38 ± 0.15
CO[C@H]1/C=C/O[C@@]2(C)Oc3c(C)c(O)c4c(O)c(c(/C=N/N5CCN(C6CCCC6)CC5)c(O)c4c3C2=O)NC(=O)/C(C)=C\C=C\[C@H](C)[C@H](O)[C@@H](C)[C@@H](O)[C@@H](C)[C@H](OC(C)=O)[C@@H]1C [Rifapentine] | 0.895 ± 0.2 | 0.985 ± 0.066 | 0.909 | 1.1 ± 0.094
Cc1nnc(SCC2=C(C(=O)O)N3C(=O)[C@@H](NC(=O)Cn4cnnn4)[C@H]3SC2)s1 [Cefazolin sodium salt] | 0.771 ± 0.24 | 1.072 ± 0.008 | 0.75 | 1.03 ± 0.027
Cc1ccc(N(CC2=NCCN2)c2cccc(O)c2)cc1 [Phentolamine hydrochloride] | 1.13 ± 0.33 | 1.08 ± 0.02 | 0.667 | 0.994 ± 0.018
Cc1cccc(C)c1NC(=O)C(C)N (configuration not stated) [Tocainide hydrochloride] | 1.08 ± 0.37 | 0.975 ± 0.0083 | 1 | 0.941 ± 0.048
N=C(N)NCCN1CCCCCCC1 [Guanethidine sulfate] | 0.862 ± 0.46 | 1.04 ± 0.04 | 0.917 | 0.958 ± 0.035
Cc1nc2n(c(=O)c1CCN1CCC(c3noc4cc(F)ccc34)CC1)CCCC2 [Risperidone] | 0.741 ± 0.16 | 1.04 ± 0.043 | 1 | 0.974 ± 0.021
CN1CCN(c2c(F)cc3c(=O)c(C(=O)O)cn(CCF)c3c2F)CC1 [Fleroxacin] | 0.566 ± 0.3 | 0.977 ± 0.049 | 0.917 | 1.049 ± 0.0028
Nc1cc(C(Cl)=C(Cl)Cl)c(S(N)(=O)=O)cc1S(N)(=O)=O [Clorsulon] | 0.798 ± 0.23 | 0.948 ± 0.062 | 0.917 | 0.935 ± 0.044
CN1C(=O)CC(c2ccccc2)C1=O (configuration not stated) [Phensuximide] | 0.924 ± 0.43 | 0.9434 ± 0.0058 | 0.889 | 0.997 ± 0.013
NC(=O)c1cccnc1 [Nicotinamide] | 1 ± 0.22 | 1.022 ± 0.0032 | 0.909 | 0.985 ± 0.059
NCc1ccccc1CC(=O)N[C@@H]1C(=O)N2C(C(=O)O)=C(CSc3nnnn3CC(=O)O)CS[C@H]12 [Ceforanide] | 1.15 ± 0.8 | 0.949 ± 0.091 | 0.833 | 1.08 ± 0.038
CCCCOc1ccc(OCCCN2CCOCC2)cc1 [Pramoxine hydrochloride] | 0.962 ± 0.26 | 0.951 ± 0.025 | 0.917 | 0.993 ± 0.033
CCN(Cc1ccncc1)C(=O)C(CO)c1ccccc1 (configuration not stated) [Tropicamide] | 0.966 ± 0.68 | 1.08 ± 0.027 | 0.75 | 0.987 ± 0.052
COc1ccccc1N1CCN(CCCCNC(=O)c2ccc3ccccc3c2)CC1 | 0.691 ± 0.17 | 1.02 ± 0.049 | 0.917 | 0.969 ± 0.018
CN(C)CCOC(=O)COc1ccc(Cl)cc1 [Meclofenoxate hydrochloride] | 1.19 ± 0.36 | 1.02 ± 0.049 | 0.667 | 1.05 ± 0.057
Cc1cc(NC(=O)C2=C(O)c3ccccc3S(=O)(=O)N2C)no1 [Isoxicam] | 1.19 ± 0.55 | 1.04 ± 0.034 | 0.917 | 1.02 ± 0.036
C[C@]12C[C@H](O)[C@H]3[C@@H](CCC4=CC(=O)CC[C@@]43C)[C@@H]1CC[C@@H]2C(=O)CO [Corticosterone] | 1.36 ± 0.4 | 1.13 ± 0.026 | 0.417 | 1.01 ± 0.019
CC(C)OC(=O)CCC/C=C\C[C@@H]1[C@@H](CC[C@@H](O)CCc2ccccc2)[C@H](O)C[C@@H]1O [Latanoprost] | 1.02 ± 0.44 | 1.05 ± 0.014 | 0.833 | 1.02 ± 0.013
CCOc1ccccc1OC(c1ccccc1)C1CNCCO1 (configuration not stated) [Reboxetine mesylate] | 1.16 ± 0.43 | 1 ± 0.077 | 0.909 | 0.99 ± 0.0046
NC[C@@H]1O[C@H](O[C@H]2[C@@H](O)[C@H](O[C@@H]3[C@@H](O)[C@H](N)C[C@H](N)[C@H]3O[C@H]3O[C@H](CO)[C@@H](O)[C@H](O)[C@H]3N)O[C@@H]2CO)[C@H](N)[C@@H](O)[C@@H]1O [Paromomycin sulfate] | 0.691 ± 0.18 | 1.07 ± 0.0023 | 0.75 | 0.99 ± 0.051
Cc1ncc([N+](=O)[O-])n1CC(O)CCl (configuration not stated) [Ornidazole] | 0.923 ± 0.39 | 1.06 ± 0.028 | 0.75 | 0.985 ± 0.027
CCSc1ccc2c(c1)N(CCCN1CCN(C)CC1)c1ccccc1S2 [Thiethylperazine dimalate] | 0.677 ± 0.22 | 1.054 ± 0.0092 | 0.833 | 0.9766 ± 0.0079
